RMI FANCM FP = disruptors of RMI1/RMI2 association with MM2 peptide – biochemical, fluorescence polarization, human, primary screen; RMI core complex with F-MM2 peptide; active compounds read low; hit rate 0.58% among 70,000; FP signal (polarization) at 33 µM; RMI core complex (RMI1/RMI2) binding to FANCM MM2 peptide, human; in the data active means FP signal below about 40
An asterisk follows results filed as active; ! = not confirmed by another sample. Only a selection was taken, and hits are over-represented in it overall.

SMILES	RMI FANCM FP
O=C(NCc1ccco1)C(=O)NCc1cccs1	52
NC(=O)c1ccsc1NC(=O)c1cc(-c2ccccc2)nc2ccccc12	61
COc1ccc(C)cc1NC(=O)c1cc(-c2ccccc2)nc2c1c(C)nn2C1CCS(=O)(=O)C1 (stereo not given)	73
O=C(c1csc(Nc2ccccc2)n1)N1CCN(c2ncccn2)CC1	63
Fc1ccc(C(c2ccc(F)cc2)N2CCN(C/C=C/c3ccccc3)CC2)cc1	24*!
COCC(=O)N1CCCc2ccc(NS(=O)(=O)c3cc(Cl)ccc3OC)cc21	69
CCOC(=O)CCC(=O)NCc1ccc2[nH]c3c(c2c1)CCCC3	55
COc1ccccc1NC(=O)N1CCn2cccc2C1c1ccc(Br)cc1 (stereo not given)	56
CS(=O)(=O)c1ccc(Nc2nc(C(=O)N3CCC(C(N)=O)CC3)cs2)cc1	60
O=C(/C=C/c1ccc(Br)o1)/C=C/c1ccc(Br)o1	62
COc1ccc(C2=NN(S(C)(=O)=O)C(c3ccc(F)cc3)C2)cc1 (stereo not given)	120
COc1cc(O)c2c(=O)c(-c3ccc(O)cc3)coc2c1	51
O=C(Cc1csc(SCc2ccc(Br)cc2)n1)NC1CCCC1	66
Cn1c(=O)cc2c3c(c(Br)ccc31)C(=O)c1ccccc1-2	60
O=C(Cn1cnc2c(sc3ccccc32)c1=O)NCc1ccc(Cl)cc1	143
CC1=C(C)CC2C(=O)N(c3ccc(O)cc3)C(=O)C2C1 (stereo not given)	59
Cc1cc(NC(=O)c2cccs2)n(-c2nc3c(cnn3-c3ccc(F)cc3)c(=O)[nH]2)n1	52
C=CCNC(=O)CSc1nnnn1-c1ccccc1CC	54
Oc1c(Cl)cc(Cl)cc1C=Nc1ccc2c(c1)COCO2	37*
CO/N=C(/C(=O)N[C@@H]1C(=O)N2C(C(=O)O)=C(C[N+]3(C)CCCC3)CS[C@H]12)c1csc(N)n1	50
COc1cccc(N2CCc3c(C)c(C#N)c4nc5ccccc5n4c32)c1	14*
CCOc1ccccc1N1C(=O)CNC1=S	55
CC(C)(Oc1ccc(Cl)cc1)C(=O)Oc1coc(CSc2ncccn2)cc1=O	53
CC(C)Oc1ccc(C(=O)Nc2ccc3c(c2)CC(=O)N3)cc1	50
Oc1c(Cl)cc(Cl)cc1/C=N\NCCc1ccccn1	45
SMILES	RMI FANCM FP
C=C(C)[C@@H]1CC[C@]2(CO)CC[C@]3(C)[C@H](CCC4[C@@]5(C)CC[C@H](O)C(C)(C)C5CC[C@]43C)C12 (stereo not given in full)	51
COc1ccc(S(=O)(=O)NCC(c2ccsc2)N2CCCCCC2)cc1Cl (stereo not given)	75
O=[N+]([O-])c1cccc(-c2nnc3c4cnn(-c5ccc(F)cc5)c4ncn23)c1	64
Cc1cc(=O)n2c(-c3ccc(NS(=O)(=O)c4c(C)noc4C)cc3)csc2n1	65
Cc1ccc(-c2csc3nnc(SCC(=O)Nc4nsc(-c5ccccc5)n4)n23)cc1C	95
O=C(O)CCCn1c(=S)[nH]c2ccc(Br)cc2c1=O	57
CCn1c(C)cc(O)c(C(c2cccnc2)N2CCCCC2)c1=O (stereo not given)	55
O=C(NCC(c1ccsc1)N1CCOCC1)c1ccco1 (stereo not given)	55
CSc1ccccc1C(=O)Nc1sc2c(c1C(N)=O)CCN(C(C)C)C2	80
CCOC(=O)c1ccc(-c2ccc(/C=C3\SC(=O)NC3=S)o2)cc1	-42
N#C/C(=C\c1ccc(Cl)c(Cl)c1)c1nc2ccccc2c(=O)[nH]1	62
O=C1Cc2ccccc2C1=C1Cc2ccccc2C1	51
O=c1c2cnn(-c3ccccc3)c2nnn1/N=C\c1ccc([N+](=O)[O-])cc1	43
O=C(Cc1nc2ccccc2s1)c1ccc(O)cc1O	24*
COC(=O)C1=C(C)NC(C)=C(C(=O)OC(C)C)C1c1cccc2nonc12 (stereo not given)	58
CCOc1ccc2c(c1)=CC(=Cc1sc(=S)n(CC3CCCO3)c1O)C(=O)N=2 (stereo not given)	23*
CCN1CCc2c(sc(NC(=O)CS(=O)(=O)c3ccc(F)cc3)c2C(N)=O)C1	13*
O=S(=O)(N=C(Nc1ccc2ccccc2c1)c1ccccc1)c1ccc(Cl)cc1	63
Cc1ccccc1N1C(=O)CSC1=O	55
O=C1NC(=S)/C(=C/c2ccc(-c3ccccc3[N+](=O)[O-])o2)S1	9*
CC(C)c1ccc(NC(=O)c2csc(Nc3ccc(S(C)(=O)=O)cc3)n2)cc1	66
O=C(Oc1ccc(NS(=O)(=O)c2ccc3ccccc3c2)cc1Cl)c1ccccc1	29*
O=C1N=C(N2CCN(c3ccccc3[N+](=O)[O-])CC2)S/C1=C/c1cccs1	18*
O=c1cc(-c2ccccc2)oc2cc(O)cc(O)c12	55
COc1cccc(-c2csc(-n3nc(C)cc3NC(=O)Cc3ccc(F)cc3)n2)c1	102
SMILES	RMI FANCM FP
O=C(Nc1nc2c(cc3c4c(cccc42)CC3)s1)c1cc(-c2cccs2)nc2ccccc12	68
CNc1nn(CC(=O)Nc2ccc(Cl)cc2)c(N)c1-c1nc(-c2ccc(C)cc2)no1	70
CCOC(=O)c1ccc(NS(=O)(=O)c2c(-c3ccc(Cl)cc3)csc2C(=O)OC)cc1	61
CSc1ccccc1NC(=O)C1OC2OC(C)(C)OC2C2OC(C)(C)OC12 (stereo not given)	65
C=Cc1ccc(CSc2nccn3nc(-c4ccc(F)cc4)cc23)cc1	34*
CCOC(=O)c1ccc(N=Cc2ccc(OC(=O)c3ccc(F)cc3)c(OC)c2)cc1	60
COc1cc(C)c(C)cc1S(=O)(=O)NCC(c1ccc(N(C)C)cc1)N1CCc2ccccc21 (stereo not given)	19*
CN(/C=C1\Oc2cc(O)ccc2C1=O)Cc1ccccc1	14*
C=CCOC(=O)C(C#N)c1nc2ccccc2nc1N1CCN(c2ccccc2)CC1 (stereo not given)	29*
CC(=O)OC[C@H]1O[C@@H](OCc2ccccc2)[C@H](OC(C)=O)[C@@H](OC(C)=O)[C@@H]1OC(C)=O	54
Cc1cc(NC(=O)c2cccc(N3C(=O)CCC3=O)c2)n(-c2nc3ccccc3s2)n1	67
CCN(CC)CCNc1nc2cc(C)cc(C)c2s1	79
O=C(Nc1cccc2c1C(=O)c1ccccc1C2=O)c1ccc([N+](=O)[O-])cc1	53
Cc1onc(-c2ccccc2)c1C(=O)NCCNC(=O)c1c(-c2ccccc2)noc1C	-22*
O=C(NCCNc1c([N+](=O)[O-])cc(C(F)(F)F)cc1[N+](=O)[O-])c1cccc(C(F)(F)F)c1	58
NC(=O)C1CCN(C(=O)CCc2nc3sc4c(c3c(=O)[nH]2)CCCCC4)CC1	42
CCOC(=O)[C@H](CCc1ccccc1)N[C@H]1CCc2ccccc2N(CC(=O)O)C1=O	57
CC(C)=CCSc1nnc2c(n1)[nH]c1ccccc12	64
CSc1nccc(-c2sc(-c3ccc(Cl)cc3)nc2C)n1	32*
CCC(C(=O)Nc1cc(-c2ccco2)nn1-c1nc(C)c(C)c(=O)[nH]1)c1ccccc1 (stereo not given)	31*
COc1ccc(CCC(=O)Nc2c(C)nc3sccn3c2=O)cc1	64
O=S(=O)(Nc1cc(Br)c(O)c2ccccc12)c1ccc2ccccc2c1	29*
O=C(OCCOc1ccc(Cl)cc1Cl)c1ccccc1Cl	57
CSc1ccc(Oc2ccc(N)cn2)cc1	56
CN(c1ccccc1)S(=O)(=O)c1ccc(C(=O)Nc2nnc(-c3ccno3)o2)cc1	56
Cc1ccc(=O)n(S(=O)(=O)c2ccc(F)cc2F)n1	54
